Results: PubChem BioAssay AID540317 (National Center for Advancing Translational Sciences (NCATS), 2011)
Screen size: about 390,000 compounds; about 2,200 (0.56%) were called active. A call without a number means that no potency is given here. Not shown: some 3% with an inconclusive outcome. Calls come from the whole dose curve; as a rule, active = well fitted inhibition curve with a large enough effect; inconclusive = small, poorly fitted or top-dose-only effect; inactive = no such curve, though single readings can be large or run the other way. The full list was thinned out, with actives kept by preference.

molecular target: Chromobox protein homolog 1 (Homo sapiens) (UniProt P83916); assay: HTS for Inhibitors of HP1-beta Chromodomain Interactions with Methylated Histone Tails; details: AlphaScreen HP1-beta / biotin-H3K9me3 peptide binding; series mostly up to 114 µM; note: nearly all actives have a fitted effect of over 70% in size
Procedure, shortened: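 AlphaScreen: HP1-beta (50 nM) preformed 30 min with biotin-H3(1-18)K9me3 peptide (50 nM) in PBS pH 7.4, 0.01% Tween-20. Compound added for 30 min at RT, then streptavidin donor/nickel chelate acceptor beads (10 ug/mL) for 30 min.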
Potency is the fitted concentration of half-maximal effect.

Sequence of Chromobox protein homolog 1 (Homo sapiens) (P83916 whole entry, looked up): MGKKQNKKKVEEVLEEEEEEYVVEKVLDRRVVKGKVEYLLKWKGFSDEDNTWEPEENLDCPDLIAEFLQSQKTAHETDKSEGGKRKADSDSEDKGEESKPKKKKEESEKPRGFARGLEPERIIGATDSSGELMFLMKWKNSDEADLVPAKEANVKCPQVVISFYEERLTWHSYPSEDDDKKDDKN

| Structure (SMILES) | Potency |
| --- | --- |
| CCCCCCC1(C)NC(c2ccc3c(c2)OCO3)=CC(c2ccccc2O)N1 (configuration not stated) | inactive |
| CN(C)c1ccc(C(CC(=O)O)C(=O)O)cc1 (configuration not stated) | inactive |
| CC(=O)OCC(NC(=O)C(Cc1ccccc1)NC(=O)OC(C)(C)C)C1OC(n2ccc(=O)[nH]c2=O)C(OC(C)=O)C1OC(C)=O (configuration not stated) | inactive |
| Cc1ccc(C(=O)O)cc1-c1ccc(/C=C2\SC(=O)N(CC(=O)Nc3ccc4c(c3)OCO4)C2=O)o1 | 79.4 µM (active) |
| Cc1ccccc1CSc1nc(-c2ccccc2)nc2c1Cc1c(CO)cnc(C)c1O2 | inactive |
| COc1ccc(S(=O)(=O)/N=C2\C=C(NS(=O)(=O)c3ccccc3)C(=O)c3ccccc32)cc1 | 28.2 µM (active) |
| COc1ccc(OC)c(-n2nnc(-c3nc(-c4cc(OC)c(OC)c(OC)c4)no3)c2C)c1 | inactive |
| CC1CCCCC1NC(=O)CSc1nnc(-c2ccncc2)n1CCCN(C)C (configuration not stated) | 28.2 µM (active) |
| COc1ccc(-c2ccc(OC)c(C3C4C=CCC(C)C4C(=O)N3Cc3ccccc3)c2)cc1C (configuration not stated) | inactive |
| CC/C=C/C(=O)N1CC2(CC(c3cccc(NC(=O)CC)c3)=NO2)C[C@H]1C(N)=O (some centres not stated) | inactive |
| COc1ccc(C2/C=C\CN(C(=O)c3ccc(C)cc3)C(Cc3ccccc3)C(=O)N2Cc2ccc(F)cc2)cc1 (configuration not stated) | inactive |
| COc1cccc(CNC(=O)C2CCC(CNS(=O)(=O)c3cccs3)CC2)c1 (configuration not stated) | inactive |
| Cc1ccc(Cl)cc1NC(=O)CSc1nccn1C | inactive |
| COc1ccc(Cc2nc3ccc(C(=O)NCc4ccccc4C)cc3o2)cc1 | inactive |
| CC(=O)N1CCCc2cc(S(=O)(=O)Nc3ccc(Cl)cc3F)ccc21 | inactive |
| COc1ccc(Cl)cc1NC(=O)CN(C)Cc1ccc(OC)c(OC)c1 | 39.8 µM (active) |

| Structure (SMILES) | Potency |
| --- | --- |
| COc1ccccc1CN1CCC(CNC(=O)c2cnn(-c3cccc(Cl)c3)c2C2CCN(C(=O)OC(C)(C)C)CC2)CC1 | inactive |
| Cc1ccc(S(=O)(=O)N2CCN(c3nc(-n4cnc5ccccc54)nc4ccccc34)CC2)cc1 | inactive |
| CCC(Sc1nnc(-c2ccc(OC)cc2)c(-c2ccc(OC)cc2)n1)C(=O)NC1CCCCC1 (configuration not stated) | inactive |
| COc1ccc(CCNC(=O)CCCCn2c(=O)c3ccccc3n(Cc3ccccc3)c2=O)cc1OC | inactive |
| COCCNc1ncnc2c1c(-c1ccccc1)cn2-c1ccc(C)c(Cl)c1 | inactive |
| CCCNc1ncnc2c1c(-c1ccccc1)cn2-c1ccc(OCC)cc1 | inactive |
| CCCCNC(=S)N/N=C1\CCCCc2ccccc21 | inactive |
| O=[N+]([O-])c1ccc(Oc2ccc(F)cc2Br)c2ccncc12 | 50.1 µM (active) |
| Cc1nc(SCC(=O)N2CCN(c3ccccc3)CC2)[nH]c(=O)c1C | inactive |
| COc1ccc(C2=NC3(CCCCC3)N(CC(=O)Nc3ccc(C(C)C)cc3)C2=O)cc1 | inactive |
| Nc1ccccc1SC(C[N+](=O)[O-])c1ccccc1 (configuration not stated) | 15.8 µM (active) |
| Cc1ccc(F)cc1S(=O)(=O)N1CCC(c2nc3ccccc3s2)CC1 | inactive |
| CCCCSc1ncnc2c1sc1nc(N3CCOCC3)c3c(c12)CCCC3 | inactive |
| O=C1CC(c2ccccc2)CC2=C1C(c1ccco1)n1nc(C(F)(F)F)nc1N2 (configuration not stated) | inactive |
| COc1ccccc1CNC(=O)C(=O)NCC(c1cccs1)S(=O)(=O)c1cccs1 (configuration not stated) | inactive |
| O=C(NCc1ccccc1)c1cc(-c2cccc(Cl)c2)on1 | inactive |
